Compounds with a hit are over-represented: about 10% of the library has one in this group of screens.
BAZ2B block = blocks human BAZ2B | Potency, µM (series often up to 114 µM), actives largely listed as inhibitors | 360,000 tested, 4.4% active | AlphaScreen BAZ2B-H3K14Ac peptide displacement; also: nearly all actives have a fitted effect of over 60% in size
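BAZ2B (50 nM) with biotin-H3(5-23)K14Ac peptide (50 nM) in PBS pH 7.4, 0.01% Tween-20, preformed 30 min, then compound 30 min at room temperature; top concentration 110uM. AlphaScreen streptavidin donor/nickel chelate acceptor beads (10 ug/mL final), 20 min dark, signal read.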
G9a inh = blocks human histone lysine methyltransferase G9a. Q96KQ7. G9a H3K9 monomethylation, AlphaScreen, 2 h. Potency, µM (top dose mostly 102 µM), actives largely listed as inhibitors. 350,000 tested, 8.8% active; also: nearly all actives have a fitted effect of over 75% in size
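Compounds were preincubated with 20 nM G9a for 15 min, after which biotinylated H3K9 peptide (500 nM) and SAM (20 uM) started a 2 h room-temperature reaction. Monomethylated product was quantified by antibody-based AlphaScreen chemiluminescence.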
JMJD2A Tudor inh = inhibitors of human JMJD2A Tudor domain; O75164; AlphaScreen JMJD2A-Tudor / H3K4me3 peptide binding; Potency, µM (top dose mostly 114 µM), hits mostly inhibitors; 390,000 tested, 4.4% active; also: nearly all actives have a fitted effect of over 50% in size
Six1-Eya2 inh = blocks human Six1 binding to Eya2 | Q15475+O00167 | AlphaScreen GST-Six1/His-Eya2 binding, biochemical; active compounds read low | activity change, % (test concentration not listed) | 360,000 tested, 0.56% active | AID 651725; in the data active = activity change below about -65%; inconclusive = mostly about -30% to -63%
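GST-Six1 + His-Eya2 (5X stock: 250/500 nM); Tris pH 8.0, 300 mM NaCl, 0.05% BSA, 0.02% Tween 20; GSH donor/Ni acceptor beads; 1 h 37 °C dark; AlphaScreen readout.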
CtBP-E1A inh = inhibitors of CtBP/E1A interaction; AlphaScreen GST-E1A/His-CtBP binding, 1536-well; active compounds read low; activity change, % (test concentration not listed); 340,000 tested, 0.49% active; AID 651724; in the data active = activity change below about -65%; inconclusive = mostly about -30% to -63%
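In 5 uL wells, 23 nL compound meets equimolar GST-E1A and His-CtBP (5X stock 125 nM each) for 2 h, 37 °C. Beads (5X, 50 ug/mL) then 1 h, 37 °C, dark.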
HP1b binding inh = inhibitors of HP1-beta chromodomain binding to methylated histone tails; 390,000 tested, 0.56% active; P83916; Potency, µM (titrated, usually from 114 µM), usual class: inhibitors; AlphaScreen HP1-beta / biotin-H3K9me3 peptide binding; also: nearly all actives have a fitted effect of over 70% in size
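Compound inhibition of the preformed complex between 50 nM HP1-beta and 50 nM biotinylated H3K9me3 peptide was read by AlphaScreen. Buffer was PBS pH 7.4 with 0.01% Tween-20. Incubations ran 30 min at room temperature, with 10 ug/mL donor/acceptor beads.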
Each line names hits and unclear results; the compound was inactive in the other large screens; ! = not confirmed by another sample. Unless noted, calls follow the shape of the dose curve; as a rule, active = well fitted inhibition curve with a large enough effect; inconclusive = small, poorly fitted or top-dose-only effect; inactive = no such curve, though single readings can be large or run the other way.

COc1ccc(Cc2nnc(Cl)c3ccccc23)cc1OC	G9a inh 50µM (no result: CtBP-E1A inh)
CCOC(=O)CC1C(=O)NCCN1c1nc2ccc(C)cn2c(=O)c1/C=C1\SC(=S)N(C(C)CC)C1=O (stereo not given)	BAZ2B block 28µM (no result: G9a inh, JMJD2A Tudor inh, Six1-Eya2 inh, CtBP-E1A inh, HP1b binding inh)
COCC(C)NCc1ccccc1C (stereo not given)	BAZ2B block 39.8µM, G9a inh inconclusive, JMJD2A Tudor inh 6.31µM, HP1b binding inh inconclusive
Cc1cc(C)n2nc(SC(C)C(=O)NCc3ccco3)nc2n1 (stereo not given)	BAZ2B block inconclusive, G9a inh 56µM
Cc1cc(C)n(-c2nc3ccccc3nc2Nc2ccc(N(C)C)cc2)n1	BAZ2B block 3.2µM, G9a inh 1.8µM, JMJD2A Tudor inh 11µM, HP1b binding inh 8.9µM (no result: Six1-Eya2 inh, CtBP-E1A inh)
O=C(Nc1nnc(SCCC2OCCO2)s1)C1CC(=O)N(c2ccccc2)C1 (stereo not given)	G9a inh 22µM
O=C(O)c1cccc(C(=O)O)n1	G9a inh inconclusive (no result: JMJD2A Tudor inh, Six1-Eya2 inh, CtBP-E1A inh, HP1b binding inh)
CCOCC(=O)Nc1nc2ccc(OC)cc2s1	none
Cc1nn(-c2ccccc2)c(C)c1/C=C/C(=O)OCC(=O)Nc1ncc(Cl)cc1Cl	G9a inh inconclusive, JMJD2A Tudor inh inconclusive
Cn1c(C(=O)Nc2ccccc2)cc2sccc21	BAZ2B block inconclusive, G9a inh 1.6µM
O=c1cc(-c2ccc(F)cc2)nc(SCc2nc(-c3ccccc3Cl)no2)[nH]1	none (no result: Six1-Eya2 inh, CtBP-E1A inh)
COc1cc(-c2nc3nc[nH]n3c2Nc2ccc(C(C)C)cc2)ccc1O	G9a inh 8.9µM, JMJD2A Tudor inh inconclusive, HP1b binding inh inconclusive (no result: Six1-Eya2 inh, CtBP-E1A inh)
CC12COC3(P(=O)(c4ccccc4)c4ccccc4)CC1CCC23CP(=O)(c1ccccc1)c1ccccc1 (stereo not given)	BAZ2B block 71µM, G9a inh inconclusive
O=C(CN1CCN(S(=O)(=O)c2cccs2)CC1)NCC1CCCCC1	none
CCN(CC)S(=O)(=O)c1ccc(C(=O)/C=C/c2ccc(-c3ccc([N+](=O)[O-])cc3)o2)cc1	G9a inh inconclusive
CC(C)NC(=S)Nc1c(N)[nH]c(=O)[nH]c1=O	G9a inh 56.2µM
O=C(C[n+]1ccc(-c2cc(C(=O)Nc3cccc(C(F)(F)F)c3)c3ccccc3n2)cc1)c1cccc([N+](=O)[O-])c1	G9a inh 50µM, Six1-Eya2 inh inconclusive, CtBP-E1A inh inconclusive, HP1b binding inh inconclusive (no result: BAZ2B block)
O=C(CSc1nnc(C2COc3ccccc3O2)o1)N1CCCC1 (stereo not given)	G9a inh 8.9µM, HP1b binding inh inconclusive
COc1cc(Cl)c(C)cc1NC(=O)c1cnn(-c2ccc(F)cc2F)c1C1CCN(C(=O)OC(C)(C)C)CC1	G9a inh inconclusive (no result: Six1-Eya2 inh, CtBP-E1A inh)
O=C(c1ccncc1)N1CCC2(CC1)CN(c1cccc(-c3ccccc3)c1)C2	none (no result: BAZ2B block, JMJD2A Tudor inh, Six1-Eya2 inh, CtBP-E1A inh, HP1b binding inh)
Cc1ccc(NS(=O)(=O)c2ccc3[nH]c(=O)[nH]c3c2)cc1C	none (no result: BAZ2B block, G9a inh, Six1-Eya2 inh, CtBP-E1A inh, HP1b binding inh)
O=C(Cn1cnc([N+](=O)[O-])n1)c1ccc(O)c(O)c1	BAZ2B block 79µM, G9a inh 8.9µM, JMJD2A Tudor inh inconclusive
CCCS(=O)(=O)N1CC(=O)N(c2ccccc2C)C(C)(C(=O)NC2CCCCC2)C1 (stereo not given)	none (no result: Six1-Eya2 inh, CtBP-E1A inh)
O=[N+]([O-])c1cccc(N/N=C/c2ccc(N3CCOCC3)cc2)c1	BAZ2B block 18µM, G9a inh 40µM, JMJD2A Tudor inh 35µM, HP1b binding inh 40µM
O=C(/C=C/c1ccc(Br)o1)Nc1nnc(C2CC2)s1	G9a inh 56.2µM (no result: JMJD2A Tudor inh, Six1-Eya2 inh, CtBP-E1A inh, HP1b binding inh)
CC1Cc2cc(S(=O)(=O)NCc3ccc(N(C)C)cc3)ccc2N1C(=O)C1CCC1 (stereo not given)	BAZ2B block 35µM, G9a inh 11µM, JMJD2A Tudor inh 45µM (no result: Six1-Eya2 inh, CtBP-E1A inh)
COc1cc(C(C)=NNC(=O)c2ccncc2)ccc1O	JMJD2A Tudor inh 32µM (no result: BAZ2B block, G9a inh)
CC(=O)c1cccc(-c2ccnc3c2CC(C(=O)NCC2CCOCC2)O3)c1 (stereo not given)	none (no result: BAZ2B block, G9a inh, JMJD2A Tudor inh, HP1b binding inh)
CCOCCCNC(=O)Cn1ncc2c([nH]c3ccc(C)cc32)c1=O	none (no result: Six1-Eya2 inh, CtBP-E1A inh)
COCCCn1c(SCC(=O)Nc2ccc(NC(C)=O)cc2)nc2sc3c(c2c1=O)CCC3	G9a inh 45µM
COC(=O)/C(=C\c1ccc([N+](=O)[O-])cc1)NC(=O)c1ccccc1	CtBP-E1A inh -91.4 (no result: BAZ2B block, G9a inh)
COc1cc(C(=O)Nc2c(C(=O)O)[nH]c3ccc(C)cc23)cc(OC)c1OC	G9a inh inconclusive

Bioassay records from PubChem BioAssay.
